The values that follow come from PubChem BioAssay (NCATS).

Assay [1] is described as follows: Cell Viability - H-4-II-E (AID 543).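 Note: cells exposed to compound for 40 hours; % is set by controls: 0 for no effect and ±100 for the full control effect; nearly all actives have a fitted effect of over 35% in size.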 In short, it runs like this: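 AC50 from Hill-modelled qHTS concentration-response curves. H-4-II-E rat hepatoma cells in complete medium, 40 hr exposure at 37 °C, viability by CellTiter-Glo ATP luminescence.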
Assay [2] is described as follows: Cell Viability - Renal Proximal Tubule (AID 545).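 Note: cells exposed to compound for 40 hours; nearly all actives have a fitted effect of over 40% in size.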 In short, it runs like this: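 Cytotoxicity is scored as a concentration-dependent drop in cellular ATP in primary rat renal proximal tubule cells exposed for 40 hr. AC50 derives from Hill modelling.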
Assay [3] in a line: Cell Viability - Mesenchymal (AID 546).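 Note: cells exposed to compound for 40 hours before reading.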 The method, boiled down:
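CellTiter-Glo luminescence (intracellular ATP, 20 min room temperature) after 40 hr compound exposure at 37 °C of 1000 glomerulus-derived human kidney mesenchymal cells/well; AC50 values obtained by fitting qHTS concentration-response data to the Hill equation.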

Assay [4] in a line: Cellular Toxicity (caspase-3) HepG2 (AID 654).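 Note: cells exposed to compound for 16 hours before reading; 0% = DMSO alone and 100% = caspase signal from 100 µM tamoxifen.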 The method, boiled down: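 Concentration-response AC50 values reflect caspase-3/7 induction in HepG2 cells after 16 hours of compound exposure, quantified by luminescence from liberated aminoluciferin and referenced to 100 uM tamoxifen as full stimulation.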
Assay [5] can be described thus: Cellular Toxicity (caspase-3) Jurkat (AID 655).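 Note: cells exposed to compound for 16 h at 37 °C before reading.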 The conditions noted are these: Jurkat caspase-3 activation, luminescence; caspase-3 activation: at 92.2 µM (top of the series), DMSO = 0%, tamoxifen = 100%. The method, boiled down:
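Caspase 3/7 activation is scored as increased luminescence in Jurkat cells cultured with compound for 16 hours in complete medium. AC50 values come from Hill fits of qHTS concentration-response data normalized to DMSO and 100 uM tamoxifen controls.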

Assay [6] can be described thus: Cellular Toxicity (caspase-3) HUV-EC-C (AID 656). The method, boiled down: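 Read-out: luminescence proportional to caspase 3/7 activity, measured 20 min after adding Caspase-Glo 3/7 reagent. Cells (HUV-EC-C) had received compound for 16 hr at 37°C. Increases relative to DMSO and 100 uM tamoxifen gave concentration-response AC50 values.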
Assay [7] can be described thus: Cellular Toxicity (caspase-3) SHSY5Y (AID 657). The method, boiled down: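 Cells plated and incubated 5 h at 37 °C, dosed over a concentration range, incubated 16 h, then given Caspase-Glo 3/7 reagent for 1 h at room temperature before luminescence reading. Staurosporine (10 uM) defined full stimulation.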
Assay [8] in a line: Cellular Toxicity (caspase-3) BJ (AID 658).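 Note: 0% = DMSO basal and 100% = 10 µM staurosporine.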 In short, it runs like this:
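Caspase-Glo 3/7 luminescence, read 1 hr after reagent at room temperature, in normal BJ fibroblasts exposed 16 hours at 37 °C. AC50 values from Hill-equation concentration-response, scaled between DMSO basal and 10 uM staurosporine as 100%.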

Assay [9] can be described thus: Cellular Toxicity (caspase-3) MRC-5 (AID 659).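 Note: 0% = DMSO basal and 100% = 10 µM staurosporine.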 The method, boiled down: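 Luminescent Caspase-Glo 3/7 read-out (1 h, room temperature) after a 16 h, 37 °C compound exposure of MRC-5 lung fibroblasts at 1500 cells/well. Concentration-response AC50 from Hill equation; 0% DMSO, 100% 10 uM staurosporine.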
Assay [10] in a line: Cellular Toxicity (caspase-3) Mesangial (AID 660).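 Note: cells exposed to compound for 16 h before the caspase read.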 As to conditions: mesangial cells, normalized: DMSO 0%, 100 µM tamoxifen 100%; at 91.7 µM (top of the series). In short, it runs like this: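 AC50 values come from Hill-equation fits of caspase 3/7 activation, measured as Caspase-Glo luminescence in human glomerular mesangial cells exposed to compound for 16 h at 37 °C; 100% set by 100 uM tamoxifen.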

Assay [11] can be described thus: Cellular Toxicity (caspase-3) SK-N-SH (AID 661).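 Note: 0% = DMSO basal and 100% = 10 µM staurosporine.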 The method, boiled down: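 Apoptosis readout in SK-N-SH neuroblastoma: Caspase-Glo 3/7 luminescence following 16 hr treatment in complete culture medium. Normalization used DMSO and 10 uM staurosporine controls.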
The nature of assay [12]: Cellular Toxicity (caspase-3) H-4-II-E (AID 663).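 Note: cells exposed to compound for 16 hr before readout.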 As to conditions: H-4-II-E rat hepatoma, scaled: DMSO 0%, 100 µM tamoxifen 100%; at 92.2 µM (top of the series). In short, it runs like this: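 Caspase 3/7 activation measured by luminescent aminoluciferin substrate cleavage after 16 hr compound treatment of H-4-II-E cells in complete medium. Increase normalized between DMSO (basal) and 100 uM tamoxifen (100%); Hill-equation AC50 from concentration-response.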

The nature of assay [13]: Cellular Toxicity (caspase-3) Hek293 (AID 664).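 Note: cells exposed to compound for 16 h at 37 °C before readout.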 The conditions noted are these: HEK293 caspase-3 activation, DMSO = 0%, 100 µM tamoxifen = 100%; at 92.2 µM (top of the series). The method, boiled down:
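Apoptosis readout: Caspase-Glo 3/7 signal in human HEK293 cells following 16-hour compound incubation. Responses scaled between DMSO baseline and 100 uM tamoxifen.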

A short description of assay [14]: Cellular Toxicity (caspase-3) N2a (AID 665).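 Note: compound exposure lasted 16 h at 37 °C before readout.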 In short, it runs like this: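 Concentration-response qHTS: compound-induced caspase-3/7 luminescence in N2a cells (16 h, 37 °C), relative to DMSO and 10 uM staurosporine controls; AC50 obtained using the standard Hill equation.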
A short description of assay [15]: Cellular Toxicity (caspase-3) NIH 3T3 (AID 666). In short, it runs like this:
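Activity: caspase-3/7 induction, NIH 3T3 cells, 16 hr treatment at 37°C, luminescent Caspase-Glo detection; AC50 via Hill equation.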

Assay [16] can be described thus: Cellular Toxicity (caspase-3) Renal Proximal Tubule (AID 667).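 Note: cells exposed to compound for 16 hours at 37 °C before detection; 0% = DMSO basal and 100% = 10 µM staurosporine.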 As to conditions: Potency: caspase-3 activation. In short, it runs like this: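 In qHTS format, rat primary proximal tubule cells seeded at 1000 per well are exposed to compounds for 16 hours at 37 °C. An increase in Caspase-Glo 3/7 luminescence indicates caspase activation.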
The target of assay [17] is Cytochrome P450 3A4 (Homo sapiens) (UniProt P08684). In words: qHTS Assay for Inhibitors and Substrates of Cytochrome P450 3A4 (AID 884). Note: nearly all actives have a fitted effect of over 50% in size. Note: potency is the fitted concentration of half-maximal effect. In short, it runs like this:
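Luminescent readout of luciferin produced by CYP3A4 (20 nM) dealkylation of Luciferin-PPXE, 25 uM (its KM). NADPH-driven reaction ran 60 min at RT after 10 min compound preincubation; data scaled to 57 uM ketoconazole as 100% inhibition.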
A general note: In qHTS, concentration-response curves come from the screen itself.

Assay [18] in a line: Cell Viability - LYMP2-001 (AID 921).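 Note: cells exposed to compound for 24 h at 37 °C; 0% = DMSO only and full inhibition = tetraoctylammonium bromide control wells; nearly all actives have a fitted effect of over 70% in size.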 In short, it runs like this:
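qHTS, 1536-well; lymphoblastoid cells, 24 hr compound, 37 C; ATP by CellTiter-Glo, 30 min RT; luminescence; Hill-fit AC50.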

Assay [19] can be described thus: Cell Viability - SH-SY5Y (AID 544).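 Note: cells exposed to compound for 40 hours; nearly all actives have a fitted effect of over 55% in size.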 As to conditions: SH-SY5Y neuroblastoma cell viability; viability change, negative = cytotoxic: at 92.2 µM (top of the series). In short, it runs like this:
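Quantitative HTS in SH-SY5Y neuroblastoma cells, 40 hr treatment at 37 °C, ATP content by luciferase luminescence; AC50 from Hill fits.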

The target of assay [20] is Cytochrome P450 3A4 (Homo sapiens) (UniProt P08684). In words: qHTS Assay for Activators of Cytochrome P450 3A4 (AID 885). Note: nearly all actives have a fitted effect of over 65% in size. In short, it runs like this: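 CYP3A4 activity: Luciferin-PPXE O-dealkylation, 25uM substrate, 200mM KPO4, RT throughout. Read-out is luciferase luminescence; higher values reflect activation.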
Sequence of Cytochrome P450 3A4 (Homo sapiens) (P08684 whole entry, looked up): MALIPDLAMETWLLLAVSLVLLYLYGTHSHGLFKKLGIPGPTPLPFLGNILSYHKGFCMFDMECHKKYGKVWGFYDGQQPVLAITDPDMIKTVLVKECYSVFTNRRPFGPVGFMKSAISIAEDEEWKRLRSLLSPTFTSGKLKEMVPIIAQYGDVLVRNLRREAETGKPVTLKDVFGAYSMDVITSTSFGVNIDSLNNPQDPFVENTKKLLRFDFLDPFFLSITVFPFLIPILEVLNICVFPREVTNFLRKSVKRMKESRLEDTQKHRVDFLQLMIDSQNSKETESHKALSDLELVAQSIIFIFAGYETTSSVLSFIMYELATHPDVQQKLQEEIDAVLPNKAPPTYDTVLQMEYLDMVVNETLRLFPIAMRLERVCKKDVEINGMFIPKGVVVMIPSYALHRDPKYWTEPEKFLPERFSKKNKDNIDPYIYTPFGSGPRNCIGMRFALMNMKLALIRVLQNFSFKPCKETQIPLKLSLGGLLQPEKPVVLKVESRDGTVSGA

Unmarked numbers belong to inactive results. Inconclusive results are not listed. Active and inactive are the calls of the source. Calls come from the whole dose curve; as a rule, active = well fitted curve in the direction sought with a large enough effect; inconclusive = small, poorly fitted or top-dose-only effect, or another doubt; inactive = no such curve, though single readings can be large; an effect the other way counts as inactive or inconclusive.

Take `Nc1nc(CC(=O)O)cs1`: the Potency result in [1], in assay [2], in assay [3], in assay [4], in assay [16] and in assay [17] was “inactive” in each case. Besides, the Potency result in assay [18] was “inactive”. For the same molecule, the caspase-3 activation was 0.779% in assay [5], 0.647% in [10], 0.956% in assay [12] and -1.7% in [13]. Further, the call in assay [6], in assay [7], in assay [8], in assay [9], in assay [11] and in assay [14] was inactive. In addition, the result in assay [15] was inactive.
Consider `O=Cc1ccc(C(=O)O)cc1`, for which the Potency result in assay [1], in assay [19], in assay [2], in [4], in assay [16] and in [17] was “inactive” each time. Further, the Potency entry in [18] is “inactive”. For the same molecule, the result in assay [6], in [7], in [9], in assay [11], in assay [14] and in assay [15] was inactive. The caspase-3 activation in assay [10] was 0.146%; in [12], -0.315%; in assay [13], -1.79%.
Regarding `CC(=O)Nc1ccccc1C`, the Potency result in assay [1], in [2], in assay [3], in assay [4], in [16] and in assay [17] was “inactive” each time. The Potency entry in [18] is “inactive”. Besides, the caspase-3 activation in assay [5] was 1.08%; in [10], 2.04%; in assay [12] it was 1.63%; in [13], 3.57%. The molecule was classed as inactive in assay [6], in [7], in [8], in assay [9], in assay [11] and in assay [14]. Moreover, the result in assay [15] was inactive.
With `O=C(O)c1ccc(C(=O)O)cc1`, the Potency result in assay [1], in [19], in assay [2], in assay [3], in [4] and in [16] was “inactive” each time. Moreover, the Potency entry in [17] and in assay [18] was “inactive” each time. The outcome in [6], in assay [7], in [9], in assay [11], in [14] and in [15] was inactive. Besides, the caspase-3 activation in assay [10] is -1.02%; in [12] it was 0.895%; in assay [13] it was -1.8%.
Regarding `O=C1CCC(=O)O1`, the Potency result in [1], in assay [19], in assay [2], in assay [4], in assay [16] and in assay [18] was “inactive” throughout. Moreover, the caspase-3 activation in [5] is 1.09%; in assay [12], 0.691%; in [13], 0.163%. For the same molecule, the result in assay [6], in [7], in assay [8], in assay [9], in assay [14] and in assay [15] was inactive.
As to `Cc1ccc([N+](=O)[O-])c(N)c1`, the Potency entry in assay [1], in [19], in assay [2], in assay [4], in assay [16] and in assay [17] was “inactive” throughout. In addition, the Potency entry in assay [18] is “inactive”. For the same molecule, the caspase-3 activation is 1.25% in assay [5], -0.782% in assay [10], -0.384% in assay [12] and 0.555% in assay [13]. For the same molecule, the call in assay [6], in assay [7], in [8], in assay [9], in assay [11] and in assay [14] was inactive. For the same molecule, the call in [15] was inactive.
In the case of `Nc1nc(-c2ccccc2)cs1`, the Potency entry in assay [1], in assay [2], in assay [3], in [4], in assay [16] and in assay [18] was “inactive” each time. Further, the caspase-3 activation in assay [5] is -3.96%; in assay [10] it was 0.48%; in [12], 0.301%; in [13], 0.507%. Further, the call in [6], in assay [7], in assay [8], in [9], in [11] and in [14] was inactive. The result in [15] and in [20] was inactive. The Potency in assay [17] is 20 µM (active).
Turning to `Clc1ccccn1`, the Potency result in [1], in [19], in assay [2], in [4], in [16] and in [17] was “inactive” throughout. Besides, in [18], the Potency result is “inactive”. For the same molecule, the caspase-3 activation in assay [5] is -1.1%; in assay [10], 0.0313%; in assay [12], -0.264%; in [13], 0.154%. Further, the outcome in assay [6], in assay [7], in assay [8], in assay [9], in assay [11] and in assay [14] was inactive. Moreover, the result in assay [15] was inactive.
On to `CNC(=O)N(c1ccccc1)c1ccccc1`, for which the Potency entry in [1], in assay [19], in assay [2], in assay [3], in assay [4] and in assay [16] was “inactive” in each case. Also, the Potency entry in assay [18] was “inactive”. For the same molecule, the result in assay [7], in assay [8], in [9], in assay [11], in assay [14] and in assay [15] was inactive. Also, the caspase-3 activation in assay [10] is 0.477%; in assay [12] it was 1.51%; in [13] it was 0.502%.
